# High-throughput results (PubChem)
# This excerpt belongs to a sample that is enriched for hits.
# Pf Dd2 inh: Plasmodium falciparum Dd2 growth inhibition; P. falciparum Dd2 growth, SYBR Green, 72 h; Potency, µM (highest dose often 28.9 µM), inactives show at the top dose activity, negative = inhibition, actives largely listed as inhibitors; hit rate 4.3% among 120,000; active = well fitted inhibition curve with a large enough effect;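 note: plate controls were DMSO vehicle for no effect and reference drug for full effect; nearly all actives have a fitted effect of over 65% in size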
#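 Infected erythrocytes (Dd2, 0.3% parasitemia, 2.5% hematocrit final) are added to compound in RPMI-1640/Albumax II medium, grown 72 h at 37C in low oxygen, then lysed with saponin/Triton-X containing SYBR Green and read by fluorescence.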
# Active calls of the source: *; i = inactive; [ ] = another dose, or the depositor's remark. Potency is the fitted concentration of half-maximal effect.
SMILES,Pf Dd2 inh
O=C1NCCCCCN(C(=O)CN2CCCC2=O)[C@H]2CCC[C@@H]12,23.0%
CCCCNC(=O)c1ccc2c(c1)N(CC)C(=O)c1ccccc1S2,0.9%
COc1cccc(N2C(=O)NC(=NC3CCCCC3)C23CCN(C(C)=O)C3)c1 (stereo not drawn),15.7%
COCCN1C(=O)[C@H]2CN(Cc3ccccc3OC(F)(F)F)C[C@H]2C1=O,49.8%
CC(=O)c1ccc(N2CCN(c3ncnc4c3cnn4-c3cc(Cl)ccc3C)CC2)cc1,11.2µM*
COc1cc(C2CC(=O)N(CC(=O)Nc3ccccc3F)c3ccccc3S2)cc(OC)c1OC (stereo not drawn),3.16µM*
COc1ccc(-c2nc(C(C)C)nc3c2CCN(C(=O)c2ccccc2Cl)CC3)cc1,10µM*
CC1=C[C@@H](CN(CC2CC2)CC2CC2)[C@H](C(C)C)C[C@H]1Cc1nc2ccncc2[nH]1,-1.0%[44.1 µM]
Cc1cc(C(=O)N2CCC(Cc3nc(-c4ccccc4)n[nH]3)C2)n(C)n1 (stereo not drawn),i
COc1ccc(NC(=O)Cn2cc(C(=O)c3ccccc3)c(=O)c3cc(OC)ccc32)c(OC)c1,3.3%
Cc1ccc(C)c(NC(=O)C2CCN(c3ncnc4c3nc3n4CCCCC3)CC2)c1,14.6%
O=C(Cn1cccc1-c1nc(-c2ccc3c(c2)OCO3)no1)NCc1ccc(Cl)cc1,5.4%
Cc1ccc(S(=O)(=O)N2CCC(C(=O)Nc3ccc(Oc4ccccc4)cc3)CC2)cc1,-0.6%
COc1cccc(C(=O)N2CCN(c3nc4ncccc4o3)CC2)c1,i
CCn1ncc(C(=O)N2CCC(C3CCN(S(C)(=O)=O)CC3)C2)c1C (stereo not drawn),-4.2%
C=CCN1CC(C(=O)N2CCN(Cc3ccccc3C#N)CC2)CC1=O (stereo not drawn),-1.6%
COCCNC(=O)[C@H]1C[C@H](Oc2ccccc2)CN1C(=O)C(C)C,15.4%
CCOC(=O)c1ccc(NC(=O)CC2Nc3cc(C)c(C)cc3NC2=O)cc1 (stereo not drawn),3.98µM*
CCOc1ccccc1NC(=O)CSC1=Nc2ccccc2C2=NC(CC(=O)NC3CCCCC3)C(=O)N12 (stereo not drawn),11.2µM*
CCNc1ncc(C(=O)N[C@H](c2cnn(C)c2)C2CC(O)C2)cn1 (stereo partly drawn),-12.8%
NC1CC(c2cc(NCCN3N=C(c4ccccc4)CCC3=O)ncn2)C1 (stereo not drawn),5.1%
O=C(CN1CCCC1=O)N[C@H]1CN(Cc2ccccc2F)C[C@@H]1C1CC1,-1.6%
CCCCN(CCCC)CC(O)Cn1cc(/C=C/C(=O)c2ccccc2)c2ccccc21 (stereo not drawn),0.891µM*
CCOC(=O)C1(Cc2ccccc2Cl)CCN(Cc2cccc3c2OCO3)CC1,8.91µM*
CCC1Oc2ccc(NC(=O)C3CCCC3)cc2CN(Cc2ccccc2Cl)C1=O (stereo not drawn),-17.5%
SMILES,Pf Dd2 inh
Cn1cc(S(=O)(=O)c2ccc(Cl)cc2)c(=O)c2cc(F)c(N3CCCCCC3)cc21,14.1µM*
COc1ccc(-c2nc(C)nc3c2CCN(Cc2ccc(F)cc2)CC3)cc1,i
COc1ccc(-c2nc(C3CC3)nc3c2CCN(CC2CC2)CC3)cc1,-10.6%
N#Cc1ccc(CN2CCC3(CC2)CC(=O)c2ccccc2O3)cc1,i
CNCC(=O)N1CCc2ncnc(N3CCSCC3)c2CC1,1.5%
CNC(=O)c1cc[nH]c1C1CCCN(C(=O)Cn2c(=O)oc3ccccc32)C1 (stereo not drawn),-28.2%
COc1cccc(S(=O)(=O)N2CCN(C3CCN(CCC(C)C)C3=O)CC2)c1 (stereo not drawn),-29.3%
Nc1cc(=O)nc(SCC(=O)Nc2ccc(F)cc2)n1CCc1ccccc1,38.3%
Cc1cccc(CCNC(=O)C2CCCN(S(=O)(=O)c3ccc4c(c3)oc(=O)n4C)C2)c1 (stereo not drawn),-21.2%
Cn1c([C@H]2CCN(S(=O)(=O)c3ccc(F)cc3)C2)nc2ccccc21,i
COc1ccc(-c2nc(C3CC3)nc3c2CCN(Cc2ccc(F)cc2)CC3)cc1,7.08µM*
CNC(=O)[C@@H]1C[C@H](Oc2ccccc2)CN1C(=O)COc1ccc(F)cc1,-11.9%
Cc1ccn2c(Nc3c(C)cccc3C)c(-c3ccsc3)nc2c1,11.2µM*
CCOC(=O)c1ccc(NC(=O)c2cc3sccc3n2Cc2ccc(Cl)cc2)cc1,-4.9%
COc1ccc(C2CC(=O)N(CC(=O)Nc3cc(C)ccc3C)c3ccccc3S2)cc1 (stereo not drawn),-7.2%
Cc1cc2c(c(=O)n(-c3ccccc3)c(=O)n2CC(=O)Nc2ccccc2F)n1C,-6.0%
COc1cccc(N2CCN(C(=O)CN3CCSc4ccc(S(=O)(=O)N(C)C)cc43)CC2)c1,11.2µM*
COc1ccc(-c2nc(C)nc3c2CCN(Cc2cc(C)on2)CC3)cc1,-12.7%
Cc1ccc(F)cc1S(=O)(=O)N1CCN(C2CCN(CCC(C)C)C2=O)CC1 (stereo not drawn),-22.0%
O=C1NC(=NC2CCCCC2)C2(CCCN(CC3CCCCC3)C2)N1c1cc(F)cc(F)c1 (stereo not drawn),7.94µM*
Cc1ccc(-c2c(C(=O)NCCc3ccc(Cl)cc3)oc(=O)c3ccccc23)cc1,-8.1%
CCC(C)NC(=O)CSc1nc2n[nH]c(C)c2c(=N)n1-c1ccc(C)c(Cl)c1 (stereo not drawn),-5.9%
CN(Cc1ccccc1C(F)(F)F)Cc1cccc2ccccc12,i
COc1cc2c(cc1OC)C(COc1ccc(C(C)C)cc1)N(C(=O)c1ccc(S(=O)(=O)N3CCCC3)cc1)CC2 (stereo not drawn),12.6µM*
COCCN1Cc2ccc(NCc3ccccc3)nc2C(C)(C(=O)NCc2ccccc2)C1 (stereo not drawn),-26.5%
SMILES,Pf Dd2 inh
CCn1nc(CNC(=O)C2CC3(CCNCC3)CN2)c2ccccc21 (stereo not drawn),-4.7%
O=C(NC1C[C@H]2CC[C@@H](C1)N2C(=O)Cc1cccc(Cl)c1)c1ccncc1 (stereo partly drawn),-25.9%
Cc1cccc(-n2ncc(C(=O)N3CCN(c4ccc(C)cc4C)CC3)c2C2CCN(C(=O)OC(C)(C)C)CC2)c1,-25.4%
c1cnc2nc(C3CCCN3)[nH]c2c1 (stereo not drawn),-21.7%[44.1 µM]
CN1C(=O)C(c2ccccc2)CC12CCN(C(=O)CO)CC2 (stereo not drawn),-4.0%
CCCCc1nn(CC(=O)NC(CC)c2cccc(C)n2)c(=O)n1CC (stereo not drawn),-15.0%
CNC(=O)NC[C@H]1CCN(Cc2ccc(OC)c(OC)c2Cl)C[C@H]1N(C)C,-2.7%
O=C1Nc2ccccc2CN(Cc2ccncc2)C12CCNCC2,0.5%
Cc1ccc(NC(=O)CSc2cn(CC(=O)N3CCCCCC3)c3ccccc23)cc1,-2.3%
CCCN1C(=O)c2[nH]nc(-c3cccc(OC)c3)c2C1c1ccccn1 (stereo not drawn),-4.6%
Cn1ncc(N2CCC(NC(=O)CCC3CCCCC3)CC2)cc1=O,1.5%
CCCS(=O)(=O)NCCc1ncc(C)n1Cc1ccccc1,-18.0%
Cc1nc2c(c(-c3ccc(O)cc3)n1)CN(Cc1ccccc1)CC2,i
O=C(c1ccccn1)N1CC[C@H]2COC(=O)N2c2cc(F)ccc2C1,5.1%[44.1 µM]
COCCOCC(=O)N1CCC(C(=O)N2CCCCCCNC(=O)CC2)CC1,8.8%
CN1C(=O)CC(C(=O)O)C12CCN(Cc1cnn(-c3ccc(F)cc3)c1)CC2 (stereo not drawn),-3.3%
CCN1C(=O)CCc2cc(NC(=O)Cc3ccc(F)cc3)ccc21,-15.3%
O=C(c1cccc(OC(F)(F)F)c1)N1CCC(c2n[nH]c(=O)n2-c2ccccc2)CC1,-15.3%
